Results from PubChem BioAssay (NCATS).
Records with an inconclusive call do not appear. Active and inactive are the calls of the source. Unless noted, the call rests on the fitted dose curve; in most records, active means well fitted curve in the direction sought with a large enough effect; inconclusive means small, poorly fitted or top-dose-only effect, or another doubt; inactive means no such curve, though single readings can be large; an effect the other way counts as inactive or inconclusive.

Key:
[1] = AP1 Signaling Pathway (AID 357; active means well fitted curve in either direction with a large enough effect, not every such curve was filed as active; further: on the % scale 0 is the no-effect control and ±100 the full control effect); conditions: ME-180 AP-1-bla reporter, EGF-induced, beta-lactamase ratio, 5 h; at 7.69 µM (top of the series) unless noted
How it was run: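 AP-1-bla ME-180 cells with beta-lactamase reporter under AP-1 response element, stimulated with EC50 EGF; compounds titrated, 5 hours at 37 degrees Celsius. CCF4 read at 460/530 nm ratio; positive and negative modulators judged by AC50.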

[2] = biological target: Cytochrome P450 1A2 (Homo sapiens) (UniProt P05177); assay: p450-cyp1a2 (AID 410; calls by dose curve;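 further: -100% = full effect of reference inhibitor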)
How it was run: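 20nM CYP1A2 with 100uM Luciferin-ME (at Km) in 100mM KPO4; compound preincubated 10 min, NADPH regeneration added, 60 min at room temperature. Luciferin quantified by luminescence after detection reagent; normalized to 57 uM furafylline.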

[3] = NFAT Signaling Pathway (AID 444; active means well fitted curve in either direction with a large enough effect, not every such curve was filed as active;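 further: carbachol stimulus at about its EC50 of 1 µM final; on the % scale 0 is the no-effect control and ±100 the full control effect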); conditions: Jurkat NFAT-bla M1, carbachol, beta-lactamase ratio, 5 h; at 7.69 µM (top of the series) unless noted
How it was run: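 Jurkat cells with NFAT-driven β-lactamase reporter and co-expressed M1 receptor, stimulated with carbachol (final 1 uM, ~EC50), compound titration, 5 h at 37 °C. CCF4 loaded 1 h at RT; 460/530 nm ratio gave %activity and AC50.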

[4] = Stat Signaling Pathway (AID 446; active means well fitted curve in either direction with a large enough effect, not every such curve was filed as active;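 further: ME-180 cervical cancer cells given 40 pM IL-6 alongside compound; SIE-controlled beta-lactamase reporter measured as 460/530 nm FRET emission ratio; on the % scale 0 is the no-effect control and ±100 the full control effect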); conditions: ME-180 (cervical carcinoma) SIE beta-lactamase reporter, IL-6 stimulated, 5 h; at 7.69 µM (top of the series) unless noted
How it was run: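 IL-6/STAT signaling read in ME-180 cells via an SIE beta-lactamase reporter. Stimulus was 40 pM IL-6 (its AC50) for 5 hrs, so both activation and inhibition register.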

[5] = biological target: Glucocorticoid receptor (Homo sapiens) (UniProt P04150); assay: GR-EFC Redistribution (AID 451; calls by dose curve; further: potency means the concentration at half of the fitted maximal effect); conditions: CHO-K1 GR-EFC translocation, beta-gal luminescence, 2 h
How it was run: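 CHO-K1 cells expressing nuclear EA and GR-ED fragments of b-gal; compounds titrated up to 46 uM final, 2 h at 37 C. GR nuclear translocation read as complemented b-gal luminescence after 1 h RT detection.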

[6] = biological target: Mitogen-activated protein kinase 10 (Mus musculus) (UniProt Q61831); assay: JNK3 AlphaScreen Assay (AID 530; active means well fitted curve in either direction with a large enough effect, not every such curve was filed as active;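 further: kinase came from lysate of stimulated human HepG2 cells; signal reports phosphorylation of biotinylated GST-cJun 1-79 at Ser73 with 10 µM ATP; on the % scale 0 is the no-effect control and ±100 the full control effect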)
How it was run: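 Pre-activated (IL-1β/TNFα) JNK3 in HepG2 lysates phosphorylates biotin-GST-cJun(1-79), 10 uM ATP; anti-phospho-cJun(Ser73) AlphaScreen read at room temperature, pH 7.6 Tris buffer. Compounds pre-incubated 15 min as titrations.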

[7] = biological target: 3',5'-cyclic-AMP phosphodiesterase 4B (Homo sapiens) (UniProt Q07343); assay: qHTS Assay for Inhibitors of PDE-IV (AID 607; active means well fitted activation curve with a large enough effect in the main read-out, with a control signal flat, not every such curve was filed as active; further: % of control where 0% means no effect)
How it was run: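 Live HEK293 cells with a modified cyclic nucleotide-gated (CNG) channel report intracellular cAMP via membrane-potential dye fluorescence (ex 535/em 590 nm). Endogenous PDE-IV was targeted. Compounds were tested at up to 22.9 uM final; RO 20-1724 100 uM served as control.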

[8] = qHTS Assay for Lipid Storage Modulators (AID 1519; calls by dose curve); conditions: Drosophila S3 cells, BODIPY lipid droplet/cell ratio, laser cytometry, cells loaded with oleic acid
How it was run: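 Cells seeded at 5,000 per well were treated with compounds over a concentration series and loaded with oleic acid (400 uM, as added). Lipid droplet fluorescence (488 nm excitation, 500-530 nm channel) was read by laser-scanning cytometry and normalized to 20 uM Triacsin C.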

[9] = biological target: ATP-dependent 6-phosphofructokinase (Trypanosoma brucei brucei) (UniProt O15648); assay: qHTS Assay to Find Inhibitors of T. brucei phosphofructokinase: hit validation (AID 492961); further: on the % scale 0 is the no-effect control and ±100 the full control effect
How it was run: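 Luminescence from ADP-Glo reports ADP generated as T. brucei PFK (1.25 nM) phosphorylates 0.5 mM fructose-6-phosphate using 0.1 mM ATP. Reactions ran 45 min at room temperature, pH 8.0.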

[10] = biological target: Ubiquitin carboxyl-terminal hydrolase 1 (Homo sapiens) (UniProt O94782); assay: Inhibitors of USP1/UAF1: Pilot qHTS (AID 504865);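 further: rhodamine fluorescence freed from ubiquitin-rhodamine substrate followed over time; top concentration of the series differs between compounds; on the % scale 0 is the no-effect control and ±100 the full control effect; nearly all actives have a fitted effect of over 35% in size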
How it was run: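 USP1/UAF1 complex at 1 nM preincubated 15 min at room temperature with compound, then Ub-Rho substrate added at 150 nM final. Fluorescence (480/540 nm) read kinetically in 50 mM HEPES pH 7.8, 0.5 mM EDTA, 1 mM TCEP, 0.1 mg/ml BSA, 0.01% Tween-20.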

[11] = biological target: Luciferin 4-monooxygenase (Photinus pyralis) (UniProt P08659); assay: Biochemical firefly luciferase enzyme assay for NPC (AID 624030);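 further: purified P. pyralis luciferase at 10 nM with luciferin and ATP substrate; 0% = DMSO and -100% = full luciferase inhibition by PTC124 control; nearly all actives have a fitted effect of over 70% in size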
How it was run: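 Purified P. pyralis luciferase at 10 nM in 50 mM Tris Acetate (final), luminescence read within 5 minutes of enzyme addition to compounds. Activity normalised to PTC124 versus DMSO; concentration-response curves classed by r2, magnitude and activity.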

[12] = S16 Schwann cell viability assay (CellTiter-Glo assay) (AID 624031);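 further: cellular ATP luminescence as a viability measure; plate controls were DMSO-treated cells for no effect and cell-free wells for full effect; nearly all actives have a fitted effect of over 70% in size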
How it was run: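 Untransfected S16 rat Schwann cells; compound 24 h, 37 °C/5% CO2; CellTiter-Glo ATP luminescence. % activity vs no-cell wells and DMSO controls (0%); concentration-effect curves classed by r2, response magnitude, activity.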

[13] = S16 Schwann cell PMP22 intronic element firefly luciferase assay (AID 624032);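 further: plate controls were DMSO for no effect and PTC124 positive control mean for full effect; nearly all actives have a fitted effect of over 30% in size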
How it was run: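 Rat S16 Schwann cells stably carrying firefly luciferase driven by a PMP22 intronic element, in 10% FBS, treated 24 h at 37 C. ONE-Glo luminescence normalized to PTC124 control and DMSO (0%); curves classed by r2, magnitude and activity.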

[14] = S16 Schwann cell PMP22 intronic element beta-lactamase assay (AID 624044; calls by dose curve;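 further: 0% = DMSO and -100% = potassium clavulanate positive control; nearly all actives have a fitted effect of over 15% in size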)
How it was run: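 Rat S16 Schwann cells with beta-Lac driven by a PMP22 intronic element, compound-treated 24 h at 37 °C. LiveBLAzer FRET B/G read: 460 nm normalized to potassium clavulanate vs DMSO; 535 nm FRET as viability; concentration-effect curves classified.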

[15] = qHTS profiling for inhibitors of Plasmodium falciparum proliferation (AID 504749);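 further: 0% = DMSO vehicle and full inhibition = artemisinin control; nearly all actives have a fitted effect of over 60% in size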; conditions: P. falciparum in erythrocytes, SYBR Green DNA, 72 h, at 12.8 µM (top of the series)
How it was run: (§1)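 P. falciparum-infected erythrocytes (0.3% parasitemia, 2.5% hematocrit) incubated with compound 72 h at 37 C, 5% CO2. Parasite DNA detected by SYBR Green after lysis, overnight at room temperature; normalised to 0.29 uM artemisinin and DMSO.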

3D7 = assay: as above; conditions: P. falciparum in erythrocytes, SYBR Green DNA, 72 h; series mostly up to 12.8 µM
How it was run: as §1

7G8 = assay: as above; conditions: P. falciparum in erythrocytes, SYBR Green DNA, 72 h; series mostly up to 12.8 µM
How it was run: as §1

AA1029 = assay: as above; conditions: P. falciparum in erythrocytes, SYBR Green DNA, 72 h; series mostly up to 12.8 µM
How it was run: as §1

AS120 = assay: as above; conditions: P. falciparum in erythrocytes, SYBR Green DNA, 72 h; series mostly up to 28.7 µM
How it was run: as §1

ATS189 = assay: as above; conditions: P. falciparum in erythrocytes, SYBR Green DNA, 72 h; series mostly up to 12.8 µM
How it was run: as §1

ATS95 = assay: as above; conditions: P. falciparum in erythrocytes, SYBR Green DNA, 72 h; series mostly up to 12.8 µM
How it was run: as §1

C2A = assay: as above; conditions: P. falciparum in erythrocytes, SYBR Green DNA, 72 h; series mostly up to 12.8 µM
How it was run: as §1

CP185 = assay: as above; conditions: P. falciparum in erythrocytes, SYBR Green DNA, 72 h; series mostly up to 12.8 µM
How it was run: as §1

CP191 = assay: as above; conditions: P. falciparum in erythrocytes, SYBR Green DNA, 72 h; series mostly up to 12.8 µM
How it was run: as §1

CP192 = assay: as above; conditions: P. falciparum in erythrocytes, SYBR Green DNA, 72 h; series mostly up to 28.7 µM
How it was run: as §1

CP194 = assay: as above; conditions: P. falciparum in erythrocytes, SYBR Green DNA, 72 h; series mostly up to 12.8 µM
How it was run: as §1

CP201 = assay: as above; conditions: P. falciparum in erythrocytes, SYBR Green DNA, 72 h; series mostly up to 12.8 µM
How it was run: as §1

CP203 = assay: as above; conditions: P. falciparum in erythrocytes, SYBR Green DNA, 72 h; series mostly up to 12.8 µM
How it was run: as §1

CP211 = assay: as above; conditions: P. falciparum in erythrocytes, SYBR Green DNA, 72 h; series mostly up to 12.8 µM
How it was run: as §1

CP215 = assay: as above; conditions: P. falciparum in erythrocytes, SYBR Green DNA, 72 h; series mostly up to 28.7 µM
How it was run: as §1

CP217 = assay: as above; conditions: P. falciparum in erythrocytes, SYBR Green DNA, 72 h; series mostly up to 12.8 µM
How it was run: as §1

CP237 = assay: as above; conditions: P. falciparum in erythrocytes, SYBR Green DNA, 72 h; series mostly up to 12.8 µM
How it was run: as §1

CP238 = assay: as above; conditions: P. falciparum in erythrocytes, SYBR Green DNA, 72 h; series mostly up to 12.8 µM
How it was run: as §1

CP247 = assay: as above; conditions: P. falciparum in erythrocytes, SYBR Green DNA, 72 h; series mostly up to 12.8 µM
How it was run: as §1

CP250 = assay: as above; conditions: P. falciparum in erythrocytes, SYBR Green DNA, 72 h; series mostly up to 12.8 µM
How it was run: as §1

ATP-dependent 6-phosphofructokinase (Trypanosoma brucei brucei), sequence (O15648 whole entry, looked up): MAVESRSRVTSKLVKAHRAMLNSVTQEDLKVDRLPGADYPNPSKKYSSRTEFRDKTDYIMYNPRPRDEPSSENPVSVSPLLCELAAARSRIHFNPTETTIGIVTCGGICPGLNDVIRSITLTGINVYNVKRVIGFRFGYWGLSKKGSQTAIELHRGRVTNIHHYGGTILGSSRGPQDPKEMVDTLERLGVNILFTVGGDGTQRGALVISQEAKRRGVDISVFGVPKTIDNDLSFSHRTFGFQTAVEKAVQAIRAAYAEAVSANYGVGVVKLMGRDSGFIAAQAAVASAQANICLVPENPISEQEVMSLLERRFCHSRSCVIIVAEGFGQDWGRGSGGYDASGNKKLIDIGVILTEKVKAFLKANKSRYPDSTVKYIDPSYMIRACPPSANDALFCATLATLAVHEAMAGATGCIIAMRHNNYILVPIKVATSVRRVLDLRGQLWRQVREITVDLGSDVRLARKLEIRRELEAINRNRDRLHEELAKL
Ubiquitin carboxyl-terminal hydrolase 1 (Homo sapiens), sequence (O94782 whole entry, looked up): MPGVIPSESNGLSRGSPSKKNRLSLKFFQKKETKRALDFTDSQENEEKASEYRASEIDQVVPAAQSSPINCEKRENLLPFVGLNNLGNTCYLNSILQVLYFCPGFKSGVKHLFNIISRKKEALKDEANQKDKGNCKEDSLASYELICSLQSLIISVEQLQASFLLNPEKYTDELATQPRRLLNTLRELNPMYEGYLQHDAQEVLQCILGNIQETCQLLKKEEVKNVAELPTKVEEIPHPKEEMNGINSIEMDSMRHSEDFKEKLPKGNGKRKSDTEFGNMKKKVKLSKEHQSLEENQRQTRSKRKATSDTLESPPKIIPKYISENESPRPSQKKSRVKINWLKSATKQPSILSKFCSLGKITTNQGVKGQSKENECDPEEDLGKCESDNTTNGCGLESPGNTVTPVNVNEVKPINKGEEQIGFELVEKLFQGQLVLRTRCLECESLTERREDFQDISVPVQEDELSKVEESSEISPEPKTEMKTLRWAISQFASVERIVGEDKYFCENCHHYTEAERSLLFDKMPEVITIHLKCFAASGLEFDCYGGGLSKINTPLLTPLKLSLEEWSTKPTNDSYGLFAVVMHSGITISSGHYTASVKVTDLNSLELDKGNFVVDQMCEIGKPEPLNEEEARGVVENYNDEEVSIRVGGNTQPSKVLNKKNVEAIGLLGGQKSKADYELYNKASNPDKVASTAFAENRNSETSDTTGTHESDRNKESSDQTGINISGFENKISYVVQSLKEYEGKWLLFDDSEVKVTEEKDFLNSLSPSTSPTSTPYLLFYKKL
Luciferin 4-monooxygenase (Photinus pyralis), sequence (P08659 whole entry, looked up): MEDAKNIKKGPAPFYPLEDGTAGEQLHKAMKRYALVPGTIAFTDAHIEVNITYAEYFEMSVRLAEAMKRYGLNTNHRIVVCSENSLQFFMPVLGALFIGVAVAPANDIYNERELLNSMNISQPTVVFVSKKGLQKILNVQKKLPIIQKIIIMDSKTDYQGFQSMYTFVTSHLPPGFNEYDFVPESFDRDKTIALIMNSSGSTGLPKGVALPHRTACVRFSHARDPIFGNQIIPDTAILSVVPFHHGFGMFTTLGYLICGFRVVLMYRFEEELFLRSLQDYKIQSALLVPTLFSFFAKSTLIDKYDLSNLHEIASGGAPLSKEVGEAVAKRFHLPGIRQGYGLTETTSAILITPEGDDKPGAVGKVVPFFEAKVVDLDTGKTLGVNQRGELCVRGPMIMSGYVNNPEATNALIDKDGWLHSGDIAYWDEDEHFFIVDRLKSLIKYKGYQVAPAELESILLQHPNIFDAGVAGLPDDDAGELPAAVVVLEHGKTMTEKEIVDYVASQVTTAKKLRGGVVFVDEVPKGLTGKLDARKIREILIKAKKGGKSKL
Cytochrome P450 1A2 (Homo sapiens), sequence (P05177 whole entry, looked up): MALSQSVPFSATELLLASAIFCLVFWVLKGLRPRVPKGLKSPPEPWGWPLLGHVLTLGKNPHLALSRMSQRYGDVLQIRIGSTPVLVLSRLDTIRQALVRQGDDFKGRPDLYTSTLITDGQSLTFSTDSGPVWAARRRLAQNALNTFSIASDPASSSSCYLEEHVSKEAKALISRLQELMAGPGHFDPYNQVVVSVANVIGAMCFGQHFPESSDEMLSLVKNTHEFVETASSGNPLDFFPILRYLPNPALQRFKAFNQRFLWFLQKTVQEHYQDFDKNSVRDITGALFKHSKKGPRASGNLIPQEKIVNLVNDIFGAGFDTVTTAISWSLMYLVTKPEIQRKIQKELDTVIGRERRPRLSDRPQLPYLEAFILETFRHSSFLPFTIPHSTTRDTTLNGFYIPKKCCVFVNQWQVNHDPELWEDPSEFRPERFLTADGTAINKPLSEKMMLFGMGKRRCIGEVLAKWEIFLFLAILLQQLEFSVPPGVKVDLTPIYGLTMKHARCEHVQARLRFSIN
Glucocorticoid receptor (Homo sapiens), sequence (P04150 whole entry, looked up, the tested form may be a part): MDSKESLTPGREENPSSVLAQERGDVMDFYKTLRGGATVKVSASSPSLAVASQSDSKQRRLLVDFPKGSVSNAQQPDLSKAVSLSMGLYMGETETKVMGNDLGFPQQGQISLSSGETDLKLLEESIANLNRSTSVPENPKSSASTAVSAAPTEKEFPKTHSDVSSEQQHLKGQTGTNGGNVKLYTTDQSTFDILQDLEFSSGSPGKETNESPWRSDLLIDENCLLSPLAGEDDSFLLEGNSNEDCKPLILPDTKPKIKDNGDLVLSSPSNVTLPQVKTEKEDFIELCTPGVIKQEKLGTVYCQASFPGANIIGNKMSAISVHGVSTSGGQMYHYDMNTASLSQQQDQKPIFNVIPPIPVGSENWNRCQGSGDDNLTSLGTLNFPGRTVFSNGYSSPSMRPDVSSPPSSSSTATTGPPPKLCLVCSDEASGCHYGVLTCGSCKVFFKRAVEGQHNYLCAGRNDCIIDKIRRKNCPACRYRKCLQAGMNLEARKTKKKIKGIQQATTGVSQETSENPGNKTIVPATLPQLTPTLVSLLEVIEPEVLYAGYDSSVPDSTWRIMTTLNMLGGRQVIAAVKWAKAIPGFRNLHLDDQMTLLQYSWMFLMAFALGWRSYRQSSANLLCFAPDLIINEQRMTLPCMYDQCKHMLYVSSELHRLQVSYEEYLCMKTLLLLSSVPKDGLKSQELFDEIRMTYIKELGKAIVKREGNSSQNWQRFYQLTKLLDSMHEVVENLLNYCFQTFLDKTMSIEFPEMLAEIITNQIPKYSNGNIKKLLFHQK
3',5'-cyclic-AMP phosphodiesterase 4B (Homo sapiens), sequence (Q07343 whole entry, looked up): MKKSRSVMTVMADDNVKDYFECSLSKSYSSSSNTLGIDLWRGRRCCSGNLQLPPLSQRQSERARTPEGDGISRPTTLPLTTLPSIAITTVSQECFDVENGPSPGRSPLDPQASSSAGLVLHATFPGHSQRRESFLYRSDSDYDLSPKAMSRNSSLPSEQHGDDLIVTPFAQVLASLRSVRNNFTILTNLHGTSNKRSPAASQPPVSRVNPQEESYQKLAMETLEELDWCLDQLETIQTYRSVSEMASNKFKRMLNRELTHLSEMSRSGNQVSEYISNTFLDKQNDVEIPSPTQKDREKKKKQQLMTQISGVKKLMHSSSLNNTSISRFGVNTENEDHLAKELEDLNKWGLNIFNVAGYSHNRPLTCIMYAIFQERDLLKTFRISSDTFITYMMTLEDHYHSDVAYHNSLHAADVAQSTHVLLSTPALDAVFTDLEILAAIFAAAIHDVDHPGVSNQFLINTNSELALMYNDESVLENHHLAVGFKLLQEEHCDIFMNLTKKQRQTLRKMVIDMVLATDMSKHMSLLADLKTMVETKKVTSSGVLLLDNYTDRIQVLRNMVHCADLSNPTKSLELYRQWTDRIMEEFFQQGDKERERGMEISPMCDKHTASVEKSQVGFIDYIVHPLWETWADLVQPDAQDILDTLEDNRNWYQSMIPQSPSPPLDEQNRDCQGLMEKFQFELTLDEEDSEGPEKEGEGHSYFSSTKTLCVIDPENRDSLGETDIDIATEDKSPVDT

NC(N)=NC[C@@H]1COC2(CCCCC2)O1
inactive: activity change, negative = inhibition [1] 13.7% [at 17.2 µM] | Potency [2] | activity change, negative = inhibition [3] 18.5% [at 17.2 µM] | activity, negative = inhibition [4] 6.54% [at 17.2 µM] | Potency [5] > 20.6 µM | Potency [6] | Potency [7] | activity change, negative = inhibition ([8]; at 25.7 µM (top of the series)) -0.418% | outcome [9] | Potency [10] | outcome [11] | Potency [12] | Potency [13] | outcome [14] | activity, negative = inhibition ([15]; parasite line A) -12.1% | activity, negative = inhibition ([15]; parasite line B) -13% | Potency (3D7) | Potency (7G8) | Potency (AA1029) | Potency (AS120) | Potency (ATS189) | Potency (ATS95) | Potency (C2A) | Potency (CP185) | Potency (CP191) | Potency (CP192) | Potency (CP194) | Potency (CP201) | Potency (CP203) | Potency (CP211) | Potency (CP215) | Potency (CP217) | Potency (CP237) | Potency (CP238) | Potency (CP247) | Potency (CP250)
-12.6%: max response ([8]; measured here: lipid channel max response)
-12.5%: max response ([8]; measured here: cell count channel max response)
